Source: PubChem BioAssay (EPA / NIEHS)
Inconclusive results are not listed. Calls of active or inactive are those of the source. The calls were made as follows, unless noted: active = hit-call score of the fitted dose curve at least 0.9, where 1 is the maximum; inconclusive = response in the unintended direction; inactive = score below 0.9.

Columns and labels:
[1] = CCTE_Mundy_HCI_Cortical_NOG_NeuriteCount: CCTE's Neurite Outgrowth Assay in rat cortical cells for Neurite Count, Mundy Lab (AID 2284212; active = hit-call score of the fitted dose curve at least 0.9, where 1 is the maximum; inactive = score below 0.9;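 also: cells fixed about two days after chemical exposure began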)
Method in brief: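 Rat cortical primary cells; compound added 2 h post-plating, 1/10 dilution of working solution. Anti-betaIII-tubulin/AF488 ICC; ArrayScan neurite count vs DMSO.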

[2] = CCTE_Mundy_HCI_hN2_NOG_NeuriteCount: CCTE's Neurite Outgrowth Assay in human hN2 cells for Neurite Count, Mundy Lab (AID 2284219)
Method in brief: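 In this morphology assay, hNP1-derived neurons received test chemical 2 h post-plating and were fixed two days later in warm paraformaldehyde/sucrose containing Hoechst 33342. Neurites, labelled by rabbit anti-βIII-tubulin (1:800) and Alexa Fluor-488 (1:500), were counted automatically.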

[3] = CCTE_Mundy_HCI_hN2_NOG_NeuriteLength: CCTE's Neurite Outgrowth Assay in human hN2 cells for Neurite Length, Mundy Lab (AID 2284220)
Method in brief: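 Using βIII-tubulin immunofluorescence and Hoechst nuclear counterstain, this component quantifies neurite length in hNP1-derived neurons.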

[4] = CCTE_Mundy_HCI_hN2_NOG_NeuronCount: CCTE's Neurite Outgrowth Assay in human hN2 cells for Neuron Count, Mundy Lab (AID 2284221)
Method in brief: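 Read-out is the number of betaIII-tubulin-positive neurons imaged by automated high-content analysis, with DMSO as negative control.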

[5] = CCTE_Mundy_HCI_Cortical_NOG_NeuronCount: CCTE's Neurite Outgrowth Assay in rat cortical cells for Neuron Count, Mundy Lab (AID 2284236);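 also: neurons counted by imaging betaIII-tubulin and Hoechst stained cortical cells; cells exposed to compound for about 48 hours before fixation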
Method in brief: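 Read-out: neuron number by high-content imaging of betaIII-tubulin (Alexa Fluor-488) and Hoechst-labelled rat primary cortical cells.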

[6] = CCTE_Mundy_HCI_Cortical_NOG_BPCount: CCTE's Neurite Outgrowth Assay in rat cortical cells for Branch Point Count, Mundy Lab (AID 2284237; active = hit-call score of the fitted dose curve at least 0.9, where 1 is the maximum; inactive = score below 0.9)
Method in brief: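 Measured 50.33 h after dosing, this morphology endpoint uses rat primary cortical cultures labelled for betaIII-tubulin. Branch points are quantified by high-content imaging, with DMSO as negative control and baseline.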

Measured: AC50

[Li+]
active: [3] 300 nM | [4] 304 nM
inactive: all other assays above
